# Assay results as given in the OligoGym collection.
# Target: RFX3
# Test: pooled miR-30 sensor sort-seq; sequence = guide strand
# Settings: shRNA
# Further: reference of the scale not given here.
row,Sequence,sensor-assay potency score (higher = more potent)
1,TTGTTGTTCGGATTGCTCCATT,-0.745
2,TTGTTGTACTGGTACTTGCTGT,-0.28
3,TTGACAACAGTCGACCTTCAGG,-0.926
4,TTCTAGTCTCTGAACCATGTTG,-0.714
5,TTGAAGATTCACAACAACGTCC,0.274
6,TTGGTATAGACAGTATCGCTTC,-0.105
7,TACACCAAGACTAACAATCAAC,-1.04
8,TAGAATTTGACAACAGTCGACC,-0.732
9,TAAATTTTCAACTTAAGCCCAA,0.019
10,AATTTGACAACAGTCGACCTTC,0.318
11,TAAATCACCAAACTCGCCCATG,-0.686
12,TTAAGTGTTGTAAAAATCCTTC,-0.411

# Target: RGS13
# Test: as above
# Settings: shRNA
row,Sequence,sensor-assay potency score (higher = more potent)
1,TCTGACTTTAGAAATCTGGGGT,0.865
2,TTCCTGATGATAGTCTCTCTTG,-0.749
3,TTAATGAACATAATAGTAGGAA,0.19
4,TAGTCTCTCTTGTCGAACTGTC,-0.609
5,TAGGTTTCACATGCCATCCAGA,-0.935
6,ATGATAGTCTCTCTTGTCGAAC,-1.51
7,TTAATTGAACTACATAGGCTTG,-0.858
8,ATAGTCTCTCTTGTCGAACTGT,-0.257
9,TTAAATTTTCAAAAGACTGGGC,-0.0917
10,TTGAATATTCTCGTCACTGTGC,0.436
11,TTTTGGTACATTTCTGACTTTA,-0.566
12,TAGAAATTCTGCTCCACCGTGA,0.617

# Target: RGS6
# Test: as above
# Settings: shRNA
row,Sequence,sensor-assay potency score (higher = more potent)
1,TTCTGCTTCATAATCTGCCAGT,-0.422
2,TTGTCATCTTGCATCTTTGTAA,-0.676
3,TTTCAAACAATGTCTGTCGATC,-0.513
4,TTGGCTGAGTACATGCACCGGG,0.473
5,TTTTCAAACAATGTCTGTCGAT,-0.396
6,TAATCTCAAGTGATAGTCGTGA,0.294
7,TTATTTTGCATTGTCCTCTTAC,-0.243
8,TTTGACACACACACACAGGGAA,0.653
9,TAATCTGCCAGTTCCAGCCTTG,-0.407
10,TCTGTCTTGTCTTTTTTCCGGT,0.0231
11,TCAAACGTCGACATTTTCGGAT,-0.513
12,TAAACTTTCAGCCACTTTGGAC,-0.804
